# Assay results taken from the supplement of paper PMC8728848.
# This is one part of a sample in which the strongest signals are shown more often than they occur.
# B1: DC-ASGPR-short (Homo sapiens) (protein)
# chain: MTRTYENFQYLENKVKVQGFKNGPLPLQSLLQRLRSGPCHLLLSLGLGLLLLVIICVVGFQNSKFQRDLVTLRTDFSNFTSNTVAEIQALTSQGSSLEETIASLKAEVEGFKQERQAVHSEMLLRVQQLVQDLKKLTCQVATLNNNASTEGTCCPVNWVEHQDSCYWFSHSGMSWAEAEKYCQLKNAHLVVINSREEQNFVQKYLGSAYTWMGLSDPEGAWKWVDGTDYATGFQNWKPGQPDDWQGHGLGGGEDCAHFHPDGRWNDDVCQRPYHWVCEAGLGQTSQESH
# Assays:
# Experiment in all cases: glycan array binding signal (z-score within array); higher = stronger binding
# Conditions in all cases: glycan notation: IUPAC condensed, linker removed
# [1] = target: Fuc(a1-2)Gal(b1-4)GlcNAc(b1-6)GalNAc
# Summary of the method: (§1)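 Glycan array data were curated from 3228 arrays in the Consortium for Functional Glycomics database and kept only where the protein sequence was available. Glycan names were converted to IUPAC-condensed notation, and columns mapping to the same glycan were averaged. The binding signal is a within-array Z-score, averaged across arrays of the same protein sequence at different concentrations or buffers and across linkers. Negative Z-scores can be read as non-binding.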
# [2] = target: Fuc(a1-2)Gal(b1-4)[Fuc(a1-3)]GlcNAc(b1-2)[Fuc(a1-2)Gal(b1-4)[Fuc(a1-3)]GlcNAc(b1-4)]Man(a1-3)[Fuc(a1-2)Gal(b1-4)[Fuc(a1-3)]GlcNAc(b1-2)Man(a1-6)]Man(b1-4)GlcNAc(b1-4)GlcNAc
# Summary of the method: as §1
# [3] = target: Fuc(a1-2)[Gal(a1-3)]Gal(b1-4)GlcNAc(b1-3)[Fuc(a1-2)[Gal(a1-3)]Gal(b1-4)GlcNAc(b1-6)]GalNAc
# Summary of the method: as §1
# [4] = target: Fuc(a1-2)[Gal(a1-4)]Gal(b1-4)GlcNAc
# Summary of the method: as §1
# [5] = target: Fuc(a1-2)[GalNAc(a1-3)]Gal
# Summary of the method: as §1
# [6] = target: Fuc(a1-2)[GalNAc(a1-3)]Gal(b1-3)GalNAc(a1-3)[Fuc(a1-2)]Gal(b1-4)GlcNAc
# Summary of the method: as §1
# [7] = target: Fuc(a1-2)[GalNAc(a1-3)]Gal(b1-4)GlcNAc(b1-3)Gal(b1-4)GlcNAc
# Summary of the method: as §1
# [8] = target: Fuc(a1-2)[GalNAc(a1-4)]Gal(b1-4)GlcNAc
# Summary of the method: as §1
# [9] = target: Fuc(a1-2)[GalNAc(b1-3)]Gal
# Summary of the method: as §1
# [10] = target: Fuc(a1-3)[Gal(b1-4)]GlcNAc
# Summary of the method: as §1
# [11] = target: Fuc(a1-3)[Gal(b1-4)]GlcNAc(b1-3)Gal(b1-3)[Fuc(a1-4)]GlcNAc
# Summary of the method: as §1
# [12] = target: Fuc(a1-3)[GalNAc(b1-4)]GlcNAc
# Summary of the method: as §1
# [13] = target: Gal(b1-3)GalNAc(b1-3)Gal
# Summary of the method: as §1
# [14] = target: Gal(b1-3)[Fuc(a1-4)]GlcNAc
# Summary of the method: as §1
# [15] = target: Gal(b1-3)[Fuc(a1-4)]GlcNAc(b1-2)Man
# Summary of the method: as §1
# [16] = target: Gal(b1-4)GlcNAc(b1-2)[Gal(b1-4)GlcNAc(b1-6)]Man(a1-6)[GlcNAc(b1-4)][Gal(b1-4)GlcNAc(b1-2)Man(a1-3)]Man(b1-4)GlcNAc(b1-4)GlcNAc
# Summary of the method: as §1
# [17] = target: Gal(b1-4)GlcNAc(b1-3)Gal(b1-4)GlcNAc(b1-2)Man(a1-3)[Gal(b1-4)GlcNAc(b1-3)Gal(b1-4)GlcNAc(b1-2)Man(a1-6)]Man(b1-4)GlcNAc(b1-4)GlcNAc
# Summary of the method: as §1
# [18] = target: Gal(b1-4)GlcNAc(b1-3)Gal(b1-4)GlcNAc(b1-3)Gal(b1-4)GlcNAc(b1-2)Man(a1-3)[Gal(b1-4)GlcNAc(b1-3)Gal(b1-4)GlcNAc(b1-3)Gal(b1-4)GlcNAc(b1-2)Man(a1-6)]Man(b1-4)GlcNAc(b1-4)GlcNAc
# Summary of the method: as §1
# [19] = target: Gal(b1-4)GlcNAc(b1-3)Gal(b1-4)GlcNAc(b1-3)Gal(b1-4)GlcNAc(b1-2)[Gal(b1-4)GlcNAc(b1-3)Gal(b1-4)GlcNAc(b1-3)Gal(b1-4)GlcNAc(b1-6)]Man(a1-6)[Gal(b1-4)GlcNAc(b1-3)Gal(b1-4)GlcNAc(b1-3)Gal(b1-4)GlcNAc(b1-2)Man(a1-3)]Man(b1-4)GlcNAc(b1-4)[Fuc(a1-6)]GlcNAc
# Summary of the method: as §1
# [20] = target: Gal(b1-4)GlcNAc(b1-6)GalNAc
# Summary of the method: as §1
# [21] = target: Gal3S(b1-4)GlcNAc
# Summary of the method: as §1
# [22] = target: GalNAc(b1-3)Gal(a1-4)Gal(b1-4)GlcNAc
# Summary of the method: as §1
# [23] = target: GalNAc(b1-4)GlcNAc
# Summary of the method: as §1
# [24] = target: GalNAc(b1-4)GlcNAc(b1-3)GalNAc(b1-4)GlcNAc
# Summary of the method: as §1
# [25] = target: GalNAc(b1-4)GlcNAc6S
# Summary of the method: as §1
# [26] = target: GalNAc3S(b1-4)[Fuc(a1-3)]GlcNAc
# Summary of the method: as §1
# [27] = target: GlcA(b1-3)GlcNAc
# Summary of the method: as §1
# [28] = target: GlcNAc(a1-4)Gal(b1-4)GlcNAc
# Summary of the method: as §1
# [29] = target: GlcNAc(a1-4)Gal(b1-4)GlcNAc(b1-3)Gal(b1-4)[Fuc(a1-3)]GlcNAc(b1-3)Gal(b1-4)[Fuc(a1-3)]GlcNAc
# Summary of the method: as §1
# [30] = target: GlcNAc(b1-3)Gal(b1-4)GlcNAc(b1-3)[GlcNAc(b1-3)Gal(b1-4)GlcNAc(b1-3)]GalNAc
# Summary of the method: as §1
# [31] = target: GlcNAc(b1-3)[GlcNAc(b1-6)]GalNAc
# Summary of the method: as §1
# [32] = target: GlcNAc(b1-6)GalNAc
# Summary of the method: as §1
# [33] = target: GlcNAc6S(b1-3)Gal(b1-4)GlcNAc
# Summary of the method: as §1
# [34] = target: Neu5Ac(a2-3)Gal(b1-3)GalNAc6S
# Summary of the method: as §1
# [35] = target: Neu5Ac(a2-3)Gal(b1-3)GlcNAc(b1-6)GalNAc
# Summary of the method: as §1
# [36] = target: Neu5Ac(a2-3)Gal(b1-3)[Neu5Ac(a2-6)]GalNAc
# Summary of the method: as §1
# [37] = target: Neu5Ac(a2-3)Gal(b1-4)GlcNAc(b1-6)[Gal(b1-3)]GalNAc
# Summary of the method: as §1
# [38] = target: Neu5Ac(a2-3)Gal(b1-4)[Fuc(a1-3)]GlcNAc(b1-2)Man
# Summary of the method: as §1
# [39] = target: Neu5Ac(a2-3)Gal(b1-4)[Fuc(a1-3)]GlcNAc(b1-6)[Gal(b1-3)]GalNAc
# Summary of the method: as §1
# [40] = target: Neu5Ac(a2-6)Gal(b1-4)GlcNAc(b1-2)Man(a1-6)[Man(a1-3)]Man(b1-4)GlcNAc(b1-4)GlcNAc
# Summary of the method: as §1
# [41] = target: Neu5Ac(a2-6)Gal(b1-4)GlcNAc(b1-2)[Neu5Ac(a2-6)Gal(b1-4)GlcNAc(b1-4)]Man(a1-3)[GlcNAc(b1-4)][Neu5Ac(a2-6)Gal(b1-4)GlcNAc(b1-4)Man(a1-6)]Man(b1-4)GlcNAc(b1-4)GlcNAc
# Summary of the method: as §1
# [42] = target: Neu5Ac(a2-8)Neu5Ac(a2-3)Gal(b1-4)Glc
# Summary of the method: as §1
# [43] = target: Neu5Gc(a2-8)Neu5Gc(a2-6)Gal(b1-4)GlcNAc
# Summary of the method: as §1
# [44] = target: Neu5Gc(b2-6)Gal(b1-4)GlcNAc
# Summary of the method: as §1
binder,measurement,setting,value
B1,glycan array binding signal (z-score),[1],4.65
same,glycan array binding signal (z-score),[2],-0.192
same,glycan array binding signal (z-score),[3],-0.17
same,glycan array binding signal (z-score),[4],-0.263
same,glycan array binding signal (z-score),[5],0.967
same,glycan array binding signal (z-score),[6],1.27
same,glycan array binding signal (z-score),[7],0.335
same,glycan array binding signal (z-score),[8],3.1
same,glycan array binding signal (z-score),[9],4.03
same,glycan array binding signal (z-score),[10],-0.28
same,glycan array binding signal (z-score),[11],-0.284
same,glycan array binding signal (z-score),[12],3.04
same,glycan array binding signal (z-score),[13],-0.217
same,glycan array binding signal (z-score),[14],-0.264
same,glycan array binding signal (z-score),[15],-0.106
same,glycan array binding signal (z-score),[16],-0.282
same,glycan array binding signal (z-score),[17],-0.244
same,glycan array binding signal (z-score),[18],-0.221
same,glycan array binding signal (z-score),[19],-0.198
same,glycan array binding signal (z-score),[20],3.52
same,glycan array binding signal (z-score),[21],-0.271
same,glycan array binding signal (z-score),[22],6.36
same,glycan array binding signal (z-score),[23],4.38
same,glycan array binding signal (z-score),[24],4.52
same,glycan array binding signal (z-score),[25],4.1
same,glycan array binding signal (z-score),[26],-0.256
same,glycan array binding signal (z-score),[27],-0.28
same,glycan array binding signal (z-score),[28],-0.273
same,glycan array binding signal (z-score),[29],-0.266
same,glycan array binding signal (z-score),[30],-0.295
same,glycan array binding signal (z-score),[31],-0.234
same,glycan array binding signal (z-score),[32],4.64
same,glycan array binding signal (z-score),[33],-0.27
same,glycan array binding signal (z-score),[34],-0.279
same,glycan array binding signal (z-score),[35],5.92
same,glycan array binding signal (z-score),[36],-0.224
same,glycan array binding signal (z-score),[37],-0.283
same,glycan array binding signal (z-score),[38],-0.238
same,glycan array binding signal (z-score),[39],-0.285
same,glycan array binding signal (z-score),[40],-0.288
same,glycan array binding signal (z-score),[41],-0.34
same,glycan array binding signal (z-score),[42],-0.277
same,glycan array binding signal (z-score),[43],-0.279
same,glycan array binding signal (z-score),[44],-0.278
